Screens as filed in PubChem.
Sm TGR block: blocks Schistosoma mansoni thioredoxin glutathione reductase. purified TGR, DTNB reduction, TNB absorbance 405 nm. Potency, µM (series often up to 114 µM), inactives show at the highest dose activity change, negative = inhibition, actives largely listed as inhibitors. 3% of 360,000 active. Q962Y6; note: % is set by controls: 0 for no effect and ±100 for the full control effect; nearly all actives have a fitted effect of over 60% in size
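Kinetic colorimetric format: TGR-catalysed, NADPH-driven DTNB reduction monitored via TNB absorbance. Enzyme dispensed at 20 nM; compound exposure 15 min at room temperature before reaction start.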
Pf growth 96h: P. falciparum growth inhibition at 96 hours | P. falciparum luciferase reporter growth, 96 h | Potency, µM (doses to about 28.7 µM), for inactives: at the top dose activity change, negative = inhibition, actives largely listed as inhibitors | 6.9% of 320,000 active; note: % is set by controls: 0 for no effect and ±100 for the full control effect
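P. falciparum expressing integrated firefly luciferase grown in erythrocytes (2% hematocrit, 0.05% parasitemia final) with compounds for 96 hours at 37 C, 5% CO2. Growth inhibition read as loss of luminescence after adding luciferase detection reagent.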
NS1 function inh: inhibitors of influenza NS1 protein function; Potency, µM (top dose mostly 46.1 µM), without a hit: at the highest dose activity, positive = more growth; 0.4% of 270,000 active; calls by dose curve; note: actives are rising curves; nearly all actives have a fitted effect of over 50% in size
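Compounds were scored for reversing the slow growth caused by influenza A NS1 in S. cerevisiae, measured by optical density at 600 nm. Assay medium contained 2% galactose at pH 6.0; NS1-free yeast of the same strain were the positive control.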
AMA1-RON2 inh: AMA1-RON2 (P. falciparum) interaction inhibition. AlphaScreen AMA1-biotinylated RON2 peptide binding. Potency, µM (top dose mostly 58.2 µM), for the others: top-dose activity change, negative = inhibition, most hits filed as inhibitors. 0.2% of 360,000 active;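 note: 0% = vehicle wells and -100% = peptide control; nearly all actives have a fitted effect of over 45% in size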
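AMA1 (3D7) with his tag at 25 nM final met compounds first, then biotinylated RON2 peptide at 25 nM; detection used donor plus acceptor beads, 10 µg/mL apiece, read by AlphaScreen after 30 min at room temperature.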
Pf growth 48h: P. falciparum growth inhibition at 48 hours (one generation). AID 504832. Potency, µM (doses to about 28.7 µM), without a hit: at the top dose activity change, negative = inhibition, hits mostly inhibitors. P. falciparum luciferase growth in erythrocytes, 48 h. 5.9% of 310,000 active; note: % is set by controls: 0 for no effect and ±100 for the full control effect
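Cell-based growth assay: transgenic P. falciparum expressing firefly luciferase, cultured in red cells within RPMI 1640 containing 0.5% w/v Albumax, 24 mM bicarbonate and gentamycin. A drop in luciferase activity indicates inhibition.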
Starred values were filed as active, the others as inactive; [ ] = another dose, or the depositor's remark. Only some compounds are listed: those with a hit (about 11% of all), similar ones and a draw of the others. Unless noted, calls come from the whole dose curve; as a rule, active = well fitted curve in the direction sought with a large enough effect; inconclusive = small, poorly fitted or top-dose-only effect, or another doubt; inactive = no such curve, though single readings can be large; an effect the other way counts as inactive or inconclusive. Potency is the fitted concentration of half-maximal effect.

Results for CC(=O)Nc1ccc(Nc2nc3ccc(Cl)cc3n3cnnc23)cc1 ?
Sm TGR block: 6%

How did CCOc1ccc(N2C(=O)CC(Sc3nnnn3-c3ccccc3)C2=O)cc1 (stereo not given) do in these assays?
Sm TGR block: 10µM*; Pf growth 96h: 0%; AMA1-RON2 inh: -4%; Pf growth 48h: -2%

Results for c1ccc2c(c1)ccc1ccccc12 ?
AMA1-RON2 inh: 14%

What do the screens show for `CCNCC(=O)N1c2ccccc2CCc2ccc(NC(=O)OC(C)C)cc21`?
Sm TGR block: -33%; Pf growth 96h: -33%; NS1 function inh: 19%; AMA1-RON2 inh: 52%; Pf growth 48h: 12µM*

What do the screens show for `CC(=O)c1cccc(NCC(=O)Nc2cccc(S(=O)(=O)N3CCCCC3)c2)c1`?
Sm TGR block: 2%; Pf growth 96h: inconclusive; AMA1-RON2 inh: 1%; Pf growth 48h: inconclusive

What do the screens show for `NC(=O)C1CN(C(=O)c2cccc(S(=O)(=O)N3CCc4ccccc43)c2)c2ccccc2O1` (stereo not given)?
Sm TGR block: -2%; Pf growth 96h: inconclusive; AMA1-RON2 inh: 12%; Pf growth 48h: 8.3µM*

How did CCn1c(=O)cc(OCC(=O)O)c2ccccc21 do in these assays?
Sm TGR block: 0%; Pf growth 96h: 0%; NS1 function inh: 3%; AMA1-RON2 inh: 4%; Pf growth 48h: 5%

How did COc1ccc(S(=O)(=O)N/N=C(/C)c2ccc(Cl)cc2)cc1 do in these assays?
Sm TGR block: 1%; Pf growth 96h: 19%; NS1 function inh: 18%; AMA1-RON2 inh: 13%; Pf growth 48h: 9%

What do the screens show for `S=C(NCCc1ccccc1)Nc1ccc(Br)cn1`?
Sm TGR block: inconclusive; Pf growth 96h: 8.3µM*; NS1 function inh: -3%; AMA1-RON2 inh: 11%; Pf growth 48h: -2%

How did CC(=O)Cn1c(CN2CCN(C(=O)c3ccco3)CC2)nc2c1c(=O)n(C)c(=O)n2C do in these assays?
Sm TGR block: -17%; Pf growth 96h: 6%; NS1 function inh: 0%; AMA1-RON2 inh: -3%; Pf growth 48h: -14%

What do the screens show for `O=C(CSc1nncn1-c1ccccc1)NC1CCCC1`?
Sm TGR block: 2%; Pf growth 96h: -20%; NS1 function inh: 11%; AMA1-RON2 inh: -10%; Pf growth 48h: -9%

What do the screens show for `CC(C)N(C(=O)COC(=O)c1cccc(N(C)C)c1)c1ccccc1`?
Sm TGR block: 7%; Pf growth 96h: inconclusive; NS1 function inh: -14%; AMA1-RON2 inh: inconclusive; Pf growth 48h: inconclusive

What do the screens show for `Cc1nn(-c2ccccc2)c(-c2ccccc2[N+](=O)[O-])c1CC#N`?
AMA1-RON2 inh: 9%

Results for O=C(Cc1cccc2ccccc12)Nc1ccccc1 ?
AMA1-RON2 inh: 17%

Results for CCN(CC(=O)Nc1cccc(S(=O)(=O)N(C)c2ccccc2)c1)Cc1ccccc1 ?
Sm TGR block: -1%; Pf growth 96h: 10µM*; AMA1-RON2 inh: -4%; Pf growth 48h: inconclusive

How did CN(Cc1ccc(Cl)cc1Cl)C(=O)CNC(=O)c1ccc2c(c1)OCO2 do in these assays?
Sm TGR block: -1%; Pf growth 96h: 12µM*; AMA1-RON2 inh: -4%; Pf growth 48h: 10µM*

What do the screens show for `CC(C)CNC(=S)NC1CC2CCCC(C1)N2Cc1ccco1` (stereo not given)?
Sm TGR block: -6%; Pf growth 96h: 12µM*; NS1 function inh: 1%; AMA1-RON2 inh: -5%; Pf growth 48h: -17%

What do the screens show for `C=CCN(C(=O)CCS(=O)(=O)c1cccc2nsnc12)c1ccccc1`?
Sm TGR block: 25µM*; Pf growth 96h: -2%; NS1 function inh: -3%; AMA1-RON2 inh: 8%; Pf growth 48h: -13%

What do the screens show for `CCN(CC)S(=O)(=O)c1ccc(N2CCOCC2)c(NS(=O)(=O)c2cc(C(C)(C)C)ccc2C)c1`?
Sm TGR block: 4%; Pf growth 96h: inconclusive; NS1 function inh: inconclusive; AMA1-RON2 inh: -18%; Pf growth 48h: 0.083µM*

How did CC(C)C[C@H](N)CSSC[C@@H](N)CC(C)C do in these assays?
NS1 function inh: -7%

How did CCc1ccc(S(=O)(=O)NCc2csc(-c3cccnc3)n2)s1 do in these assays?
Sm TGR block: -2%; Pf growth 96h: 0.74µM*; NS1 function inh: -163%; AMA1-RON2 inh: -3%; Pf growth 48h: 1%

What do the screens show for `O=C(O)/C=C/C(=O)Nc1ccc(N2CCOCC2)nc1N1CCOCC1`?
Sm TGR block: 2.2µM*; Pf growth 96h: -3%; NS1 function inh: 5%; AMA1-RON2 inh: -4%; Pf growth 48h: -6%

How did CCOC(=O)c1cc(-c2ccccc2)n(CCC(=O)NC(C)CC)c1C (stereo not given) do in these assays?
Sm TGR block: 0%; Pf growth 96h: 4.1µM*; NS1 function inh: -13%; AMA1-RON2 inh: -2%; Pf growth 48h: inconclusive

Results for Cc1cccc(NC(=O)CSc2nnc(Cc3ccccc3)o2)c1 ?
Sm TGR block: 3%; Pf growth 96h: 37%; NS1 function inh: 1%; AMA1-RON2 inh: 6%; Pf growth 48h: 5%

What do the screens show for `CC(=O)Oc1ccccc1N(C(C)=O)S(=O)(=O)c1ccc(C)cc1`?
Sm TGR block: -4%; Pf growth 96h: inconclusive; AMA1-RON2 inh: -3%; Pf growth 48h: 11%

How did CCC(c1nnnn1C1CCCCC1)N(Cc1ccco1)Cc1cc2ccc(OC)cc2[nH]c1=O (stereo not given) do in these assays?
Sm TGR block: 6%; Pf growth 96h: -7%; NS1 function inh: -2%; AMA1-RON2 inh: 12%; Pf growth 48h: 7.4µM*

How did Cc1cccc(NC(=O)C2CCCN(S(=O)(=O)c3cccc4nsnc34)C2)c1 (stereo not given) do in these assays?
Sm TGR block: -3%; Pf growth 96h: 8.3µM*; NS1 function inh: 7%; AMA1-RON2 inh: 0%

What do the screens show for `COc1ccc2c(c1)-c1nc(NC(=O)c3cc(OC)c(OC)c(OC)c3)sc1CC2`?
Sm TGR block: 17%

What do the screens show for `COc1cc(CNC(C)(C)CO)cc(Br)c1OCc1ccc(Cl)cc1`?
Sm TGR block: 1%; Pf growth 96h: inconclusive; NS1 function inh: -8%; AMA1-RON2 inh: 3%; Pf growth 48h: 13µM*

Results for CCCc1nc2c(C)cc(C)cc2c(N)c1CC ?
Sm TGR block: 0%; Pf growth 96h: 10µM*; NS1 function inh: -7%; AMA1-RON2 inh: -8%; Pf growth 48h: 9.3µM*

Results for CCOC(=O)c1c(C)[nH]c(C(=O)OCC(O)=C(C#N)c2nc3ccccc3[nH]2)c1C ?
AMA1-RON2 inh: 50%

What do the screens show for `COc1cc(Cl)cc2c1Sc1ccccc1/C2=C/CCN(C)C`?
Sm TGR block: 18µM*; Pf growth 96h: inconclusive; NS1 function inh: 9%; AMA1-RON2 inh: inconclusive; Pf growth 48h: 12µM*
